Source: PubChem BioAssay (NCATS)
Inconclusive results are not listed. Activity calls are given as the source filed them. Unless noted, calls follow the shape of the full dose curve.

Columns and labels:
[1] = Cell Viability - BJ (AID 421); details: BJ fibroblast viability, qHTS;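 also: potency is read from the fitted curve at half-maximal effect; cells exposed to compound for 40 hours at 37 °C before readout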
Method in brief: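 Cytotoxicity as drop in intracellular ATP (CellTiter-Glo, 20 min RT) after 40 hr compound exposure of BJ fibroblasts at 37 °C. Titrations scaled between DMSO and 100 uM tamoxifen, Hill-fitted for AC50.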

[2] = Cell Viability - Jurkat (AID 426;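 active = dose-dependent loss of cell ATP signal giving a full or clear fitted curve, ranked by lower potency value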;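 also: potency is read from the fitted curve at half-maximal effect; cells exposed to compound for 40 hours at 37 °C before ATP read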); details: qHTS
Method in brief: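 Luminescent ATP read-out (CellTiter-Glo, 20 min at room temperature) after 40 hr compound exposure at 37 °C of Jurkat E6-1 cells, 5000/well. Decreased ATP taken as cytotoxicity; AC50 from standard Hill equation.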

[3] = Cell Viability - Hek293 (AID 427;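 active = compounds whose dose-response curve shows a full or clear partial loss of cell viability, called from curve shape rather than a numeric limit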;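 also: potency is read from the fitted curve at half-maximal effect; cells exposed to compound for 40 hours at 37 °C before reading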); details: qHTS
Method in brief: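 Luminescent ATP content (CellTiter-Glo, 20 min at room temperature) was measured after a 40 hr, 37 °C compound exposure of HEK293 cells. AC50 values came from Hill-equation fits of qHTS concentration-response data normalized to DMSO and 100 uM tamoxifen.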

[4] = Cell Viability - HepG2 (AID 433); details: qHTS;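 also: potency is read from the fitted curve at half-maximal effect; potency for ATP loss meaning cytotoxicity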
Method in brief: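 HepG2 hepatocellular carcinoma cells (1500/well) were treated with compounds for 40 h at 37 °C in complete medium; intracellular ATP was read by CellTiter-Glo luminescence. Data were normalized to DMSO and 100 uM tamoxifen, and AC50 came from Hill fits.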

[5] = Cell Viability - MRC5 (AID 434); details: MRC5 lung fibroblast viability, qHTS;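 also: potency is read from the fitted curve at half-maximal effect; potency reflects cytotoxicity seen as loss of intracellular ATP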
Method in brief: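 ATP luminescence read-out (CellTiter-Glo, 20 min RT) after 40 hr, 37 °C compound exposure of 1500 MRC5 cells/well. Data normalized to DMSO (basal) and 100 uM tamoxifen (100% inhibition); AC50 from standard Hill equation.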

[6] = Cell Viability - SK-N-SH (AID 435); details: SK-N-SH neuroblastoma cell viability qHTS;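 also: potency is read from the fitted curve at half-maximal effect; compound exposure lasted 40 h at 37 °C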
Method in brief: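 SK-N-SH human neuroblastoma cells (1500/well) were exposed to compounds in complete medium for 40 h at 37 °C, and intracellular ATP was then measured by CellTiter-Glo luminescence. AC50 was taken from Hill fits, normalized to DMSO and 100 uM tamoxifen.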

[7] = biological target: Mitogen-activated protein kinase 10 (Mus musculus) (UniProt Q61831); assay: JNK3 AlphaScreen Assay (AID 530; active = well fitted curve in either direction with a large enough effect, not every such curve was filed as active;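 also: kinase came from lysate of stimulated human HepG2 cells; signal reports phosphorylation of biotinylated GST-cJun 1-79 at Ser73 with 10 µM ATP; % is scaled to controls: 0 for no effect and ±100 for the full control effect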); details: JNK3 lysate, c-Jun phosphorylation; series mostly up to 57.1 µM
Method in brief: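 HepG2 lysate (IL-1b/TNFa pre-activated) + biotin-GST-cJun 1-79 + anti-pSer73 cJun; cpd titration, 15 min RT; ATP 10 uM start; Tris pH 7.6, MgCl2, DTT, vanadate; beads in EDTA buffer; AlphaScreen.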

[8] = Cell Viability - N2a (AID 540; active = well fitted curve in the direction sought with a large enough effect; an effect the other way counts as inactive or inconclusive;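 also: plate controls were DMSO alone for no effect and tamoxifen control for full effect; nearly all actives have a fitted effect of over 45% in size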); details: N2a mouse neuroblastoma cell viability; activity change, negative = cytotoxicity: at 92.2 µM (top of the series)
Method in brief: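 N2a mouse neuroblastoma, 1500 cells/well, 5 hr settle; compound 40 hr, 37 °C; CellTiter-Glo 20 min RT; luminescence; Hill-fit AC50.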

[9] = Cell Viability - NIH 3T3 (AID 541; active = well fitted curve in the direction sought with a large enough effect; an effect the other way counts as inactive or inconclusive;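 also: plate controls were DMSO alone for no effect and tamoxifen positive control for full effect; nearly all actives have a fitted effect of over 25% in size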); details: NIH 3T3 cell viability, qHTS; activity change, negative = cytotoxicity: at 92.2 µM (top of the series)
Method in brief: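 qHTS format; 40 hr compound exposure, 37 °C; CellTiter-Glo luminescence (cellular ATP) read-out after 20 min at RT. Decrease in ATP = cytotoxicity; AC50 from standard Hill fit.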

[10] = Cell Viability - HUV-EC-C (AID 542; active = well fitted curve in the direction sought with a large enough effect; an effect the other way counts as inactive or inconclusive; also: % is scaled to controls: 0 for no effect and ±100 for the full control effect; nearly all actives have a fitted effect of over 35% in size); details: HUV-EC-C endothelial cell viability, qHTS; series mostly up to 92.2 µM
Method in brief: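 Luminescent ATP read-out (CellTiter-Glo, 20 min room temperature) after 40 hr compound treatment of HUV-EC-C cells at 37 °C. Concentration-response data fitted with the standard Hill equation to give AC50; tamoxifen and doxorubicin served as positive controls.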

C=CCCC
inactive: Potency [1] > 92 µM | Potency [2] > 92 µM | Potency [3] > 92 µM | Potency [4] > 92 µM | Potency [5] > 92 µM | Potency [6] > 92 µM | outcome [7] | activity change, negative = cytotoxicity [8] 1.78% | Potency [9] | Potency [10]

Fc1ccccc1
inactive: Potency [1] > 92 µM | Potency [2] > 92 µM | Potency [3] > 92 µM | Potency [4] > 92 µM | Potency [5] > 92 µM | Potency [6] > 92 µM | outcome [7] | activity change, negative = cytotoxicity [8] 2.48% | Potency [9] | Potency [10]

Cc1cccc2sc(N)nc12
inactive: Potency [1] > 92 µM | Potency [2] > 92 µM | Potency [3] > 92 µM | Potency [4] > 92 µM | Potency [5] > 92 µM | Potency [6] > 92 µM | outcome [7] | activity change, negative = cytotoxicity [8] -1.12% | Potency [9] | Potency [10]

CC(C)Cc1nccs1
inactive: Potency [1] > 92 µM | Potency [2] > 92 µM | Potency [3] > 92 µM | Potency [4] > 92 µM | Potency [5] > 92 µM | Potency [6] > 92 µM | outcome [7] | activity change, negative = cytotoxicity [8] 2.65% | Potency [9] | Potency [10]

OCCO
inactive: Potency [1] > 92 µM | Potency [2] > 92 µM | Potency [3] > 92 µM | Potency [4] > 92 µM | Potency [5] > 92 µM | Potency [6] > 92 µM | outcome [7] | activity change, negative = cytotoxicity [8] -12.9% | Potency [9] | Potency [10]

CC=O
inactive: Potency [1] > 92 µM | Potency [2] > 92 µM | Potency [3] > 92 µM | Potency [4] > 92 µM | Potency [5] > 92 µM | Potency [6] > 92 µM | outcome [7] | activity change, negative = cytotoxicity [8] 1.14% | Potency [9] | Potency [10]

Cc1ccc(C)c(N)c1
inactive: Potency [1] > 92 µM | Potency [2] > 92 µM | Potency [3] > 92 µM | Potency [4] > 92 µM | Potency [5] > 92 µM | Potency [6] > 92 µM | outcome [7] | activity change, negative = cytotoxicity [8] -15.8% | Potency [9] | Potency [10]

c1ccc(Oc2ccccc2)cc1
inactive: Potency [1] > 92 µM | Potency [2] > 92 µM | Potency [3] > 92 µM | Potency [4] > 92 µM | Potency [5] > 92 µM | Potency [6] > 92 µM | outcome [7] | activity change, negative = cytotoxicity [8] -0.0485% | Potency [9] | Potency [10]

CC1CCC2CC1C2(C)C (stereo not given)
inactive: Potency [1] > 92 µM | Potency [2] > 92 µM | Potency [3] > 92 µM | Potency [4] > 92 µM | Potency [5] > 92 µM | Potency [6] > 92 µM | outcome [7] | activity change, negative = cytotoxicity [8] -4.47% | Potency [9] | Potency [10]

CCOC(=O)OCC
inactive: Potency [1] > 92 µM | Potency [2] > 92 µM | Potency [3] > 92 µM | Potency [4] > 92 µM | Potency [5] > 92 µM | Potency [6] > 92 µM | outcome [7] | activity change, negative = cytotoxicity [8] -11.2% | Potency [9] | Potency [10]

CC/C(C)=N/O
inactive: Potency [1] > 92 µM | Potency [2] > 92 µM | Potency [3] > 92 µM | Potency [4] > 92 µM | Potency [5] > 92 µM | Potency [6] > 92 µM | outcome [7] | activity change, negative = cytotoxicity [8] 3.53% | Potency [9] | Potency [10]

CC(=O)c1nccs1
inactive: Potency [1] > 92 µM | Potency [2] > 92 µM | Potency [3] > 92 µM | Potency [4] > 92 µM | Potency [5] > 92 µM | Potency [6] > 92 µM | outcome [7] | activity change, negative = cytotoxicity [8] 2.98% | Potency [9] | Potency [10]

N#Cc1ccccc1
inactive: Potency [1] > 92 µM | Potency [2] > 92 µM | Potency [3] > 92 µM | Potency [4] > 92 µM | Potency [5] > 92 µM | Potency [6] > 92 µM | outcome [7] | activity change, negative = cytotoxicity [8] 6.76% | Potency [9] | Potency [10]

COC(=O)CC#N
inactive: Potency [1] > 92 µM | Potency [2] > 92 µM | Potency [3] > 92 µM | Potency [4] > 92 µM | Potency [5] > 92 µM | Potency [6] > 92 µM | outcome [7] | activity change, negative = cytotoxicity [8] -15.8% | Potency [9] | Potency [10]

CCN(CC)c1cccc(O)c1
inactive: Potency [1] > 92 µM | Potency [2] > 92 µM | Potency [3] > 92 µM | Potency [4] > 92 µM | Potency [5] > 92 µM | Potency [6] > 92 µM | outcome [7] | activity change, negative = cytotoxicity [8] 0.0315% | Potency [9] | Potency [10]
